hcDAF12 agonist = activates DAF-12 receptor from parasite H. contortus; activation, % at 6.8 µM; AID 652067; HEK293 hcDAF-12 lit1-tk-luc reporter, luminescence; 0% DMSO, 100% Δ7-dafachronic acid; hit rate 1.4% among 370,000;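 active means activation above the mean of all tested compounds plus 3 SD, cut at about 5.5% in these data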
DAX1 inh-1 = blocks DAX1 repression of SF-1 activated StAR promoter; HEK293T StAR-luciferase reporter, SF-1/DAX-1 repression relief; inhibition, % at 6.8 µM; hit rate 1.1% among 370,000; AID 652010;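 active means inhibition above the mean over all tested compounds plus 3 SD, cut at about 3.6% in these data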;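 further: higher inhibition means more luminescence from relief of DAX-1 repression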
ssDAF-12 act = activates DAF-12 receptor from parasite S. stercoralis. AID 652126. hit rate 1% among 370,000. activation, % at 6.8 µM. HEK293 ssDAF-12/GRIP1 lit1-tk-luc reporter, luminescence; % of 3 µM dafachronic acid response;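 active means activation above the mean over all tested compounds plus 3 SD, cut at about 0.9% in these data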
DAX1 inh-2 = inhibitors of human orphan nuclear receptor DAX1 (NR0B1); HEK293 Gal4-DAX1 luciferase reporter, luminescence; inhibition, % at 6.75 µM; hit rate 0.99% among 340,000;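 active means inhibition above the mean over all tested compounds plus 3 SD, cut at about 4.2% in these data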;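 further: inhibition shows as a rise in luminescence from relieved DAX1 repression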
Target sequence (P51843 207-470 limits assumed): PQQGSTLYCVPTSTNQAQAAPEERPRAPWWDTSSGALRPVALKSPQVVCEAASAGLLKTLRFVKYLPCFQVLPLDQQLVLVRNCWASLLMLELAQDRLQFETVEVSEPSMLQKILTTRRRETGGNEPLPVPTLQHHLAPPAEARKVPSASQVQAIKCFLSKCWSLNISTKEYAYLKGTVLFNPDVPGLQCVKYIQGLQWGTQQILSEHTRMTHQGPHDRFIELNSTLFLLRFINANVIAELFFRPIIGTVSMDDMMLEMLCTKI
hgDAF12 agonist = agonists of H. glycines DAF-12 nuclear receptor | HEK293 GAL4-hgDAF12 UAS-luciferase reporter, agonist luminescence; normalized to butyrate control | activation, % at 6.8 µM | hit rate 1.8% among 370,000;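 active means activation above a cutoff set at the mean of all screened compounds plus 3 SD, cut at about 10% in these data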
AHR act = activators of human aryl hydrocarbon receptor; P35869; hit rate 2.5% among 320,000; activation, % at 5 µM; AHR-responsive luciferase reporter cells, luminescence; in the data active means activation above about 47%
A number is an active result; - = inactive; . = no result given. Sampled rows, rich in hits. Any-hit rate of the full collection: about 5.7%.

SMILES	hcDAF12 agonist	DAX1 inh-1	ssDAF-12 act	DAX1 inh-2	hgDAF12 agonist	AHR act
COCCn1c(SCC(=O)Nc2ccc3[nH]c(=O)[nH]c3c2)nc2ccccc21	-	-	-	-	-	-
C=CCNc1nc(-c2sc(NC(=O)CC)nc2C)cs1	-	-	-	-	-	70
COC(=O)C1CCN(C(=O)/C=C/c2ccc3c(c2)OCO3)CC1	-	-	-	-	-	-
Clc1ccc(-c2c[nH]c3ccccc23)nn1	-	-	-	-	-	-
CC(C)Oc1cccc(C(=O)Nc2nnc([C@@H]3C[C@H](O)[C@@H](CO)O3)s2)c1	-	-	1.0	.	-	.
O=c1c2sc(-c3ccccc3)cc2nc2n1CCC2	5.8	4.3	0.9	-	12.6	-
CC(=O)N1N=C(C)CC1c1ccc(O)cc1 (configuration not stated)	-	-	-	-	-	-
O=C(COC(=O)c1ncc(Cl)c(Cl)c1Cl)Nc1ccc(Cl)cn1	-	-	-	-	-	66
O=C(CN1CCN(c2cccc(Cl)c2)CC1)NC1CCCc2ccccc21 (configuration not stated)	-	-	-	-	-	-
Fc1ccccc1-c1nc(-c2ccncc2)no1	-	-	1.1	4.8	-	-
O=C(Nc1ccc2ccccc2c1)c1cccc([N+](=O)[O-])c1	-	-	-	-	12	68
CCOC(=O)[C@]12CCC=C1N(Cc1ccc(Cl)cc1Cl)C(=O)[C@H](CC(=O)NCC13CC4CC(CC(C4)C1)C3)C2	-	-	-	.	-	.
O=C(NC1CCCCC1)c1ccc2c(c1)S(=O)(=O)c1ccccc1C2=O	-	-	-	5.0	-	-
Cc1ccc2c(N)c(C#N)sc2n1	-	-	-	-	-	-
Cc1ccc2nc(SCC(=O)Nc3ccc(F)cc3F)[nH]c2c1	-	-	-	-	-	71.2
COc1ccc(Oc2ccc(/C=N/NC(=O)c3cccnc3)cc2[N+](=O)[O-])cc1	-	-	-	4.6	-	-
CSc1cccc(NC(=O)c2[nH]c(C)c(C(C)=O)c2C)c1	-	-	-	-	-	-
Cc1noc(C)c1S(=O)(=O)Nc1ccc2c(c1)C(=O)N([C@H](C)CO)C[C@H](C)[C@@H](CN(C)C(=O)NC1CCCCC1)O2	-	-	-	-	-	-
COc1ccccc1Cn1c(C(C)C)nc2ccccc21	-	-	-	-	-	-
Cc1ccc(NC(=O)Nc2ncccc2C)cc1	-	-	-	-	-	57
Cc1nc2ccc(C(=O)Nc3ccc(N(C)C)cc3)cc2s1	-	-	-	-	-	-
COc1ccc(-c2nnc(SCC(=O)NC3CC3)o2)c(OC)c1	-	4.3	-	-	-	.
CCOC(=O)c1[nH]c(C)c(C(=O)Nc2ccc(F)cc2)c1C	-	-	-	-	-	-
Oc1cccc(Nc2nc(NCC3CCCO3)c3ccccc3n2)c1 (configuration not stated)	.	.	.	-	.	79
CC(C)C(=O)Nc1cc(-c2nc3ncccc3o2)ccc1Cl	-	-	-	-	-	-
SMILES	hcDAF12 agonist	DAX1 inh-1	ssDAF-12 act	DAX1 inh-2	hgDAF12 agonist	AHR act
O=C(NCCc1ccccc1)c1nc(-c2cccs2)no1	-	-	-	-	11	-
Oc1sc(C=Nc2ccccc2)c2ccccc12	-	-	-	-	-	49.9
COc1ccc(C(=O)Nc2nc(N)n(-c3ccccc3)n2)cc1OC	-	-	-	-	-	-
COc1ccccc1-n1cc(-c2ccc(Cl)cc2)[nH]c1=O	6.4	-	-	-	-	-
O=C(CN(c1cccc(Cl)c1)S(=O)(=O)c1ccc(Cl)cc1)N1CCc2ccccc2C1	-	-	-	-	-	61
CC(C)c1ccc(C(=O)Nc2cccnc2)cc1	-	-	-	-	10	-
CCOc1ccc(S(=O)(=O)Nc2ccc(C(=O)N/N=C(\C)c3ccc(-n4ccnc4)cc3)cc2)cc1	-	-	-	-	-	54
O=C1CCC(C(=O)N2CCCCO2)CN1Cc1ccc(Cl)cc1 (configuration not stated)	-	-	-	-	-	-
O=C(Nc1nc2nccc(-c3ccccc3)n2n1)C(Cl)(Cl)Cl	-	-	-	-	-	53.9
Cc1cc(C)c2c(CN3CCC(C)CC3)cc(=O)oc2c1C	-	-	-	4.8	-	-

Source: PubChem BioAssay (The Scripps Research Institute Molecular Screening Center)
